Here are results for 7 molecules from PubChem BioAssay (EPA / NIEHS).

Inconclusive results are not listed. Calls of active or inactive are those of the source. How the source made its calls, unless noted: active means hit-call score of the fitted dose curve at least 0.9, where 1 is the maximum; inconclusive means response in the unintended direction; inactive means score below 0.9.

Read-out in assay [1]: ABC Transporter (ABCB11), ABCB11 (gene 8647)
In words: CLD_ABCB11_24hr: CellzDirect (CLD) Gene Expression Assay for ABC Transporter (ABCB11) at 24 hours (AID 2283674; active means hit-call score of the fitted dose curve at least 0.9, where 1 is the maximum; inactive means score below 0.9). Put shortly:
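ABCB11 transcript was quantified by qNPA chemiluminescence in cultured human liver hepatocytes 24 hours after dosing. Fresh dosing solutions were applied on consecutive days, against a 0.2% DMSO vehicle. Cytotoxicity was noted by phase-contrast morphology.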

Read-out in assay [2]: ABC Transporter (ABCB11), ABCB11 (gene 8647)
Briefly: CLD_ABCB11_6hr: CellzDirect (CLD) Gene Expression Assay for ABC Transporter (ABCB11) at 6 hours (AID 2283675).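 Further: hits raise ABCB11 mRNA level so AC50 marks induction.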 Put shortly: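 Read-out was ABCB11 mRNA gain of signal by quantitative nuclease protection assay, relative to 0.2% DMSO vehicle, 6 h post-dose. Cells were primary human hepatocytes from two donors, treated across multiple concentrations; phase-contrast cytotoxicity noted yes/no.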

Read-out in assay [3]: Cytochrome P450 2B6 (Homo sapiens) (UniProt P20813)
In words: CLD_CYP2B6_6hr: CellzDirect (CLD) Gene Expression Assay for xenobiotic metabolism (CYP2B6) at 6 hours (AID 2283677).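 Further: actives raise CYP2B6 transcript above DMSO baseline so AC50 marks an inducer.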 Put shortly:
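CYP2B6 transcript levels, read by chemiluminescent qNPA, were fitted for increase versus DMSO baseline; cultured human liver hepatocytes from two donor preparations were harvested 6 h after exposure to test chemicals at multiple concentrations.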

Read-out in assay [4]: Cytochrome P450 2C19 (Homo sapiens) (UniProt P33261)
Briefly: CLD_CYP2C19_6hr: CellzDirect (CLD) Gene Expression Assay for xenobiotic metabolism (CYP2C19) at 6 hours (AID 2283678). Put shortly:
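CYP2C19 transcript induction was quantified by quantitative nuclease protection assay with chemiluminescent read-out, 6 h after dosing. Cells were primary human hepatocytes from two donor preparations, given fresh dosing solutions daily in 0.2% DMSO vehicle. Activity was relative to DMSO.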

A short description of assay [5]: CCTE_Padilla_ZF_144hpf_TERATOSCORE: (Legacy) CCTE's 144 Hour Post-fertilization zebrafish Assay Teratoscore, Padilla Lab (AID 2283679; active means hit-call score of the fitted dose curve at least 0.9, where 1 is the maximum; inactive means score below 0.9;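 on AC50: zebrafish embryos with chorions exposed by immersion from 6-8 hpf to 5 dpf with daily renewal; teratogenicity score from eye scoring of death hatching and malformations at 144 hpf; higher score means more developmental defects relative to DMSO baseline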). A digest of the protocol:
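Larvae scored by eye at 144 hpf for death, hatching and malformations after a day in clean Hanks'. Before that, daily-renewed exposure at 80 uM (0.4% DMSO, 26C) from roughly 6-8 hpf through 5 dpf, 4 embryos per chemical.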

Read-out in assay [6]: Glyceraldehyde-3-phosphate dehydrogenase (Homo sapiens) (UniProt P04406)
In words: CLD_GAPDH_6hr: CellzDirect (CLD) Gene Expression Assay for Baseline Control (Glyceraldehyde 3-phosphate dehydrogenase) at 6 hours (AID 2283681).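 Further: active means increased signal relative to DMSO vehicle.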 A digest of the protocol:
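GAPDH baseline-control readout from qNPA (S1 nuclease digestion, probe hybridization, chemiluminescence) in lysates of cultured human hepatocytes harvested 6 h post-dosing. Chemicals tested at multiple concentrations versus 0.2% DMSO vehicle; microscopy-based cytotoxicity flagged yes/no.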

Read-out in assay [7]: Cytochrome P450 2B6 (Homo sapiens) (UniProt P20813)
In words: CLD_CYP2B6_24hr: CellzDirect (CLD) Gene Expression Assay for xenobiotic metabolism (CYP2B6) at 24 hours (AID 2283686). Put shortly: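 qNPA chemiluminescent measurement of mRNA at 24 hours in human primary hepatocyte cultures from two donor preparations, with daily fresh dosing and 0.2% DMSO vehicle as baseline. Morphology-based cytotoxicity flagged yes/no.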

Read-out in assay [8]: glucuronosyltransferase (UGT1A1), UGT1A1 (gene 54658)
Briefly: CLD_UGT1A1_24hr: CellzDirect (CLD) Gene Expression Assay for glucuronosyltransferase (UGT1A1) at 24 hours (AID 2283696). A digest of the protocol: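 UGT1A1 transcript induction was measured by quantitative nuclease protection assay (chemiluminescence) in human hepatocyte cultures 24 h after daily fresh dosing, with 0.2% DMSO as vehicle and baseline.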

Read-out in assay [9]: ABC Transporter (ABCB11), ABCB11 (gene 8647)
Briefly: CLD_ABCB11_48hr: CellzDirect (CLD) Gene Expression Assay for ABC Transporter (ABCB11) at 48 hours (AID 2283697). A digest of the protocol: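 Induction of ABCB11 mRNA relative to 0.2% DMSO, measured at 48 h by qNPA chemiluminescence. Cultured human hepatocytes (two donors) received fresh dosing solutions at several concentrations on two consecutive days.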

Read-out in assay [10]: Cytochrome P450 3A4 (Homo sapiens) (UniProt P08684)
Briefly: CLD_CYP3A4_48hr: CellzDirect (CLD) Gene Expression Assay for xenobiotic metabolism (CYP3A4) at 48 hours (AID 2283698). A digest of the protocol: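 CYP3A4 induction read by qNPA chemiluminescence after 48 h, with fresh dosing solutions on consecutive days, in cultured human hepatocytes (two donors). Vehicle 0.2% DMSO as baseline; microscopy-based cytotoxicity annotated yes/no alongside data.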

Read-out in assay [11]: Cytochrome P450 2B6 (Homo sapiens) (UniProt P20813)
In words: CLD_CYP2B6_48hr: CellzDirect (CLD) Gene Expression Assay for xenobiotic metabolism (CYP2B6) at 48 hours (AID 2283699).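 Further: actives raise transcript level above DMSO so potency reflects induction.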 A digest of the protocol:
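CYP2B6 transcript induction, read by quantitative nuclease protection (S1 digestion, chemiluminescent detection) 48 h after dosing, is fitted upward against 0.2% DMSO. Cultured human liver primary cells, two donor preparations, received fresh chemical daily over multiple concentrations.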

Read-out in assay [12]: xenobiotic metabolism (CYP1A2), CYP1A2 (gene 1544)
Briefly: CLD_CYP1A2_48hr: CellzDirect (CLD) Gene Expression Assay for xenobiotic metabolism (CYP1A2) at 48 hours (AID 2283703). A digest of the protocol: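 Cytotoxicity was flagged yes/no from morphology, while CYP1A2 transcript induction was detected by qNPA chemiluminescence after a 48-hour exposure. Human primary hepatocyte cultures from separate donors received fresh dosing solutions daily over two days, with 0.2% DMSO as vehicle and baseline.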

Read-out in assay [13]: Broad substrate specificity ATP-binding cassette transporter ABCG2 (Homo sapiens) (UniProt Q9UNQ0)
Briefly: CLD_ABCG2_48hr: CellzDirect (CLD) Gene Expression Assay for ABC Transporter (ABCG2) at 48 hours (AID 2283704). A digest of the protocol:
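ABCG2 transcript measured at 48 h by quantitative nuclease protection (chemiluminescent) and fitted for increase relative to 0.2% DMSO. Hepatocyte cultures from separate donors got fresh compound daily over two days; morphology annotated cytotoxicity.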

Read-out in assay [14]: xenobiotic metabolism (CYP1A1), CYP1A1 (gene 1543)
In words: CLD_CYP1A1_48hr: CellzDirect (CLD) Gene Expression Assay for xenobiotic metabolism (CYP1A1) at 48 hours (AID 2283705). A digest of the protocol: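 CYP1A1 transcript measured by quantitative nuclease protection (chemiluminescent) 48 h after two daily treatments of human hepatocyte cultures, versus 0.2% DMSO. Morphology-based cytotoxicity flags accompany data; two donor preparations used.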

Read-out in assay [15]: Glyceraldehyde-3-phosphate dehydrogenase (Homo sapiens) (UniProt P04406)
In words: CLD_GAPDH_48hr: CellzDirect (CLD) Gene Expression Assay for Baseline Control (Glyceraldehyde 3-phosphate dehydrogenase) at 48 hours (AID 2283706).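 Further: active means higher GAPDH mRNA than DMSO vehicle.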 A digest of the protocol:
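GAPDH baseline-control readout: qNPA chemiluminescent mRNA quantitation in human liver primary cells 48 h after daily dosing on two consecutive days, vehicle 0.2% DMSO; gain of signal fitted against DMSO, cytotoxicity flagged by phase-contrast morphology.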

Read-out in assay [16]: organic anion transporter (SLCO1B1), SLCO1B1 (gene 10599)
Briefly: CLD_SLCO1B1_48hr: CellzDirect (CLD) Gene Expression Assay for organic anion transporter (SLCO1B1) at 48 hours (AID 2283707). A digest of the protocol:
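SLCO1B1 transcript quantified by qNPA with chemiluminescent readout after 48 h of once-daily chemical exposure. Cultured human primary hepatocytes came from two donors, with 0.2% DMSO vehicle; positive-direction fitting against DMSO, cytotoxicity flagged by morphology.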

Read-out in assay [17]: xenobiotic metabolism (CYP1A2), CYP1A2 (gene 1544)
In words: CLD_CYP1A2_24hr: CellzDirect (CLD) Gene Expression Assay for xenobiotic metabolism (CYP1A2) at 24 hours (AID 2283683). A digest of the protocol:
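CYP1A2 mRNA induction measured by quantitative nuclease protection (chemiluminescent) in human primary hepatocytes 24 h after multi-concentration chemical dosing with daily fresh solutions. DMSO (0.2%) baseline; positive-direction fitting; morphology-based cytotoxicity noted.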

Assay [18] can be described thus: CLD_ACTIN_6hr: CellzDirect (CLD) Gene Expression Assay for Baseline Control (Actin) at 6 hours (AID 2283676).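 Further: active means increased actin mRNA relative to DMSO vehicle.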 Put shortly:
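Baseline actin transcript level measured by qNPA (S1 nuclease protection, chemiluminescence) in human hepatocyte cultures 6 h after chemical exposure; 0.2% DMSO vehicle as reference, cytotoxicity noted from morphology.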

Read-out in assay [19]: ABC Transporter (ABCB1), ABCB1 (gene 5243)
Briefly: CLD_ABCB1_24hr: CellzDirect (CLD) Gene Expression Assay for ABC Transporter (ABCB1) at 24 hours (AID 2283684). Put shortly:
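ABCB1 mRNA induction versus 0.2% DMSO vehicle was read by qNPA chemiluminescence at 24 h. Cultured human hepatocytes from two donor preparations received daily fresh dosing, and phase-contrast cytotoxicity calls were annotated alongside the data.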

Chain of Broad substrate specificity ATP-binding cassette transporter ABCG2 (Homo sapiens) (Q9UNQ0 whole entry, looked up): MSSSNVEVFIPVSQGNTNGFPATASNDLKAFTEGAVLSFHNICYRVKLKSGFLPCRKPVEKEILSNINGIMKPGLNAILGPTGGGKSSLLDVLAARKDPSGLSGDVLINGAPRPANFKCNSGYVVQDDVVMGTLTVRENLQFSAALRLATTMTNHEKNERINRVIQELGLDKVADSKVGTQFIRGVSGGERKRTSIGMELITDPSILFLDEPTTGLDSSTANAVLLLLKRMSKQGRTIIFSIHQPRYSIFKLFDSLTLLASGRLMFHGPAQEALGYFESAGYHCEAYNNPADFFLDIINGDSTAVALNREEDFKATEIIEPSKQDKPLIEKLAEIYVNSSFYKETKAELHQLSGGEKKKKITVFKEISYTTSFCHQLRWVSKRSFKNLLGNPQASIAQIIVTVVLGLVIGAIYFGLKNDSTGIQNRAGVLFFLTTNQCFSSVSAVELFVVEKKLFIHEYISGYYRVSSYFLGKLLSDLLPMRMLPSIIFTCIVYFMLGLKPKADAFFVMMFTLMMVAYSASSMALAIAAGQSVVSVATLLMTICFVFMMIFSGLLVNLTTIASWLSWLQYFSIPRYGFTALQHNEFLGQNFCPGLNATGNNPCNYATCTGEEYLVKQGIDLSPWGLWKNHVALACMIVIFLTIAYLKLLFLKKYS
Chain of Cytochrome P450 2C19 (Homo sapiens) (P33261 whole entry, looked up): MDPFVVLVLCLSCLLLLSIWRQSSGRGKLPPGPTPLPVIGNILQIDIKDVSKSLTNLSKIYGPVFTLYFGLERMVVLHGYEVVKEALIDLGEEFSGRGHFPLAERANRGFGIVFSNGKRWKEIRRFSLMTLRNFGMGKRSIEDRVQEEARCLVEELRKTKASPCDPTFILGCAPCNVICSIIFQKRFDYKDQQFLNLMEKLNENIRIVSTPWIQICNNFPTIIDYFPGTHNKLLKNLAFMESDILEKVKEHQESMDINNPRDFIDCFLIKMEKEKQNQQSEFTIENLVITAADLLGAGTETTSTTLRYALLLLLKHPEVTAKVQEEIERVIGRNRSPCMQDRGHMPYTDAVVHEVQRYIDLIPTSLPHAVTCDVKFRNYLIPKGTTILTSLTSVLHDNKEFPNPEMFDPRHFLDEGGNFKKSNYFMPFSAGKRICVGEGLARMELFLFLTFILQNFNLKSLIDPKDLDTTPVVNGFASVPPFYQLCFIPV
Chain of Glyceraldehyde-3-phosphate dehydrogenase (Homo sapiens) (P04406 whole entry, looked up): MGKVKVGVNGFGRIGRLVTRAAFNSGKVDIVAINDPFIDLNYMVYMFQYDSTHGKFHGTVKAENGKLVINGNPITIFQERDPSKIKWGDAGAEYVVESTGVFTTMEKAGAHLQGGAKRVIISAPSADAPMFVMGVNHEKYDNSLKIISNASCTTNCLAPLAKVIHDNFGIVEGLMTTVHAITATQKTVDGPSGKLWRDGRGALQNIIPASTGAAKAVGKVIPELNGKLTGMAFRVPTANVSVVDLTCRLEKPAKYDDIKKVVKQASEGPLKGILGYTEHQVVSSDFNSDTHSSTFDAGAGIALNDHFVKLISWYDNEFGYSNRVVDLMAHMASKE
Chain of Cytochrome P450 3A4 (Homo sapiens) (P08684 whole entry, looked up): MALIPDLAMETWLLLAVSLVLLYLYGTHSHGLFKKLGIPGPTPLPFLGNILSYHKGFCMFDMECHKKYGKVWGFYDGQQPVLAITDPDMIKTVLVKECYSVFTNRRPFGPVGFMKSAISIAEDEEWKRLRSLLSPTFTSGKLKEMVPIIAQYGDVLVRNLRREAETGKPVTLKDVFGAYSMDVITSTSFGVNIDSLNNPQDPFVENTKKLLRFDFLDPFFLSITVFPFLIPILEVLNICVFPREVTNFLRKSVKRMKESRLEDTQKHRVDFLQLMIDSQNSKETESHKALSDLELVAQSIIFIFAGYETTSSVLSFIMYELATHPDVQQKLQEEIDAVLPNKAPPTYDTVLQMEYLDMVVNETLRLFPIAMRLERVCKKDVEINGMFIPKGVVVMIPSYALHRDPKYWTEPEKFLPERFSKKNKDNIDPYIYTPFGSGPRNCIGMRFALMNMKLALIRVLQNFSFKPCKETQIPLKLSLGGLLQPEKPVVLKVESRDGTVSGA

In general, AC50 refers to the midpoint of the concentration-response curve, whichever way the signal moves. `CCS(=O)(=O)c1cccnc1S(=O)(=O)NC(=O)Nc1nc(OC)cc(OC)n1`: the molecule was called inactive in assay [1], in assay [2], in assay [4], in assay [5], in assay [6] and in assay [7]. In addition, the molecule was called inactive in [8], in assay [9], in [11], in assay [12], in [13] and in assay [15]. The molecule was called inactive in assay [16]. Besides, the AC50 in assay [3] is 11.3 µM (active); in [10] it was 20 µM (active); in assay [14], 2.37 µM (active).
In the case of `CCOc1nc(NC)nc(NC(=O)NS(=O)(=O)c2ccccc2C(=O)OC)n1`, the call in [1], in [3], in assay [5], in assay [6], in assay [8] and in assay [9] was inactive. Also, the molecule was classed as inactive in [10], in assay [11], in [13], in [15] and in assay [16]. For the same molecule, the half-maximal activity concentration (AC50) in [17] is 7.74 µM (active); in assay [12], 14.3 µM (active); in assay [14], 20 µM (active).
On to `O=[N+]([O-])/N=C1\NCCN1Cc1ccc(Cl)nc1`, for which the molecule was called inactive in assay [1], in assay [2], in assay [3], in assay [4], in [5] and in assay [6]. In addition, the molecule was classed as inactive in assay [7], in [8], in assay [10], in [11], in assay [14] and in assay [15].
As to `CNC(=O)Oc1cccc(N=CN(C)C)c1`, the result in assay [2], in [18], in [3], in assay [4], in [5] and in assay [6] was inactive. Also, the outcome in assay [8], in assay [12], in assay [14] and in assay [15] was inactive.
For the molecule `CNC(=O)CSP(=S)(OC)OC`, the molecule was called inactive in [2], in assay [18], in assay [4], in assay [5], in assay [6] and in assay [7]. In addition, the result in [8], in assay [12] and in assay [13] was inactive. Further, in assay [3], the AC50 was 3.11 µM (active).
In the case of `CNC(=O)/C=C(\C)OP(=O)(OC)OC`, the call in assay [1], in [2], in [3], in assay [5], in assay [8] and in [9] was inactive. The outcome in assay [11], in [12], in assay [13], in assay [14], in assay [15] and in assay [16] was inactive. For the same molecule, the results for the concentration at half-maximal activity (AC50) in [7] and in assay [10] were 0.000497 µM (active) and 1.9 µM (active), respectively.
On to `O=S1OCC2C(CO1)C1(Cl)C(Cl)=C(Cl)C2(Cl)C1(Cl)Cl` (stereo not drawn), for which the outcome in assay [1], in [2], in assay [18], in [6], in [19] and in assay [8] was inactive. Besides, the outcome in assay [13] was inactive. The AC50 was 1.24 µM (active) in [3]; 3.4 µM (active) in assay [5]; 2.56 µM (active) in assay [7]; 9.22 µM (active) in assay [10]; 0.98 µM (active) in assay [11].
